The list is not random: actives were taken first. Their share in the collection is about 7.1%.
SW480 rerep = DNA re-replication induction in SW480 cells. SW480 DNA re-replication, Hoechst DNA content imaging, 48 h. Potency, µM (series often up to 46.1 µM), most hits filed as activators. 340,000 tested, 1.8% active. AID 624297; also: nearly all actives have a fitted effect of over 55% in size
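Image-based read-out: total Hoechst fluorescence of nuclei (405 nm excitation, 500-530 nm emission), with hits raising the fraction of high-intensity nuclei. SW480 colon cells incubated 48 hr with compounds at 37 C.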
p53 reactivator = mutant p53 re-activation in reporter cells. AID 504706. 320,000 tested, 0.063% active. Potency, µM (doses to about 92.2 µM), hits mostly activators. H1299 p53-A138V BP100-luciferase reporter, luminescence, 24 h; also: nearly all actives have a fitted effect of over 45% in size
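p53-null H1299 cells stably carrying temperature-sensitive p53-A138V and a BP100-luciferase reporter were pinned with compounds (4-point, 1:5 series) and held 24 hrs at 37 deg C. Luminescence was read 10 min after detection reagent.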
ELG1 DNA repair = blocks ELG1-dependent DNA repair in HEK293T cells. HEK293T ELG1-luciferase reporter, luminescence, 16 h; DNA damage induced by 5-fluorouridine. Potency, µM (top dose mostly 46.1 µM), actives largely listed as inhibitors. 330,000 tested, 2.3% active; also: nearly all actives have a fitted effect of over 55% in size
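HEK293T cells expressing luciferase-tagged ELG1 (2,000/well) received 5-Fluorouridine plus compound or DMSO for 16 hr at 37 °C. Luciferase was read by ONE-Glo luminescence after 30 min at room temperature.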
A-T KAP1 phos = potential ataxia-telangiectasia treatments restoring KAP-1 phosphorylation; 320,000 tested, 0.19% active; Potency, µM (doses to about 57.5 µM), actives largely listed as activators; F2112 A-T fibroblasts, KAP-1 phosphorylation AlphaLISA; neocarzinostatin DNA damage 30 min before lysis; also: nearly all actives have a fitted effect of over 45% in size
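hTERT-immortalized A-T patient fibroblasts (F2112), 500 cells/well in OPTI-MEM, 1% FBS, got compounds for 60 min, then NCS for 30 min at 37C. Lysates were then assayed for phospho-KAP-1 by AlphaLISA (anti-pKAP1 donor, anti-KAP1 acceptor beads), 6 hr at 25C.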
ELG1 genotox = inducers of genotoxicity in HEK293T ELG1-luciferase cells. HEK293T ELG1-luciferase reporter, luminescence, 16 h. Potency, µM (highest dose often 46 µM), actives largely listed as activators. 330,000 tested, 1.3% active; also: nearly all actives have a fitted effect of over 60% in size
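Step 1: seed 2,000 HEK293T ELG1-luciferase cells per well. Step 2: add compound or DMSO, incubate 16 hr at 37 °C. Step 3: ONE-Glo, 30 min at room temperature, read luminescence.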
MCF10A rereplic = induces DNA re-replication in MCF 10a normal breast cells; MCF 10A DNA re-replication, Hoechst nuclear intensity, 48 h; Potency, µM (series often up to 46.1 µM), actives largely listed as activators; 350,000 tested, 2.9% active; AID 624296; also: nearly all actives have a fitted effect of over 50% in size
Numbers stand for hits; 0 = inactive; ? = inconclusive; - = no result given; [ ] = dose if it differs, or a comment. Calls follow the shape of the dose curve; as a rule, active = well fitted curve in the direction sought with a large enough effect; inconclusive = small, poorly fitted or top-dose-only effect, or another doubt; inactive = no such curve, though single readings can be large; an effect the other way counts as inactive or inconclusive.

SMILES	SW480 rerep	p53 reactivator	ELG1 DNA repair	A-T KAP1 phos	ELG1 genotox	MCF10A rereplic
O=C(COC(=O)c1cc([N+](=O)[O-])ccc1N1CCOCC1)Nc1cc(F)ccc1F	0	0	23µM	0	0	0
COc1ccc(NC(=O)CN(C)C(=O)c2cc(-c3ccco3)nc3ccccc23)cc1	0	0	18µM	0	0	?
Cc1ccc2nc3c(cc2c1)c(NC(=O)c1ccccn1)nn3CC(C)C	0	0	23.1µM	0	0	0
C[C@H](O)Cc1cn(-c2cc3cc(C#Cc4ccsc4)ccc3oc2=O)nn1	0	0	0	0	0	0
CC(C)Cn1c(O)c(/C=C2\C=NN=C2c2ccccc2)sc1=S	?	0	?	32µM	0	23µM
CCc1ccc(NC(=O)c2nc(S(=O)(=O)Cc3ccccc3)ncc2Cl)cc1	-	0	?	0	0	-
CC(=O)NC1=C(NC2CCS(=O)(=O)C2)C(=O)c2ccccc2C1=O (stereo not given)	18µM	0	?	0	0	?
Cn1c(CNC(=O)CNC(=O)c2ccc(F)cc2)cc(=O)n(C)c1=O	0	0	0	0	0	0
CNC(=O)c1ccc(NC(=O)C2CCN(c3ncnc4sc(C)c(C)c34)CC2)cc1	0	0	9.2µM	0	0	0
Cc1nc2cc(-c3cccc(Cl)c3)nn2c(N2CCN(C(=O)c3ccco3)CC2)c1C	-	?	?	0	0	-
Cc1ccc(C(=O)CCS(=O)(=O)c2ccc(F)cc2)cc1	?	0	0	0	0	?
O=C1N[C@H](Cc2ccccc2)COC(=O)[C@@H](Cc2ccc(F)cc2)CC/C=C/C[C@H]1CC(=O)N(CCO)Cc1ccccc1	0	0	20.6µM	0	0	?
COC(=O)C1CCN(C(=O)CCCOc2ccccc2)CC1	0	?	?	0	2.6µM	0
CC(C(=O)NC1C=CS(=O)(=O)C1)N1C(=O)/C(=C/c2cccc(Cl)c2)SC1=S (stereo not given)	0	0	0	0	0	?
O=S(=O)(Nc1ccc(S(=O)(=O)Nc2nccs2)cc1)c1ccc2c(c1)OCCO2	?	0	?	0	0	21µM
CC(C)c1ccc(/C=C2\SC(=O)N(CC(=O)NC3CCS(=O)(=O)C3)C2=O)cc1 (stereo not given)	0	0	?	0	0	0
Cc1ccc(N(C(=O)Cn2nnc3ccccc32)C(C(=O)NCc2ccco2)c2ccc(C)o2)cc1 (stereo not given)	0	0	0	0	0	0
COc1ccc(Cn2c(O)c(C=Nc3ccccc3)c3ccccc3c2=O)cc1	0	0	0	0	0	0
O=C(Nc1ccc(N2CCN(C(=O)c3ccco3)CC2)cc1)c1cc(Br)ccc1Cl	?	0	11.6µM	0	0	?
COc1ccc2cc(CN(CCc3ccccc3)Cc3nnnn3Cc3ccco3)c(=O)[nH]c2c1	0	0	?	0	0	?
CC(NC(=O)CCc1ccccc1)c1ccc2c(c1)OCO2 (stereo not given)	0	0	0	0	0	0
COc1cc(C(=O)NCCCN2CCCC2=O)cc(Br)c1OCc1ccccc1	0	0	?	0	0	?
CCc1ccc(/C=C2/SC(=S)N(CCC(=O)Nc3cccnc3)C2=O)cc1	0	-	0	0	0	0
Cc1nnc(NC(=O)CSc2nnc(CC(=O)Nc3ccccc3F)n2C)s1	0	0	0	0	0	0
COc1ccc(-c2cc(C)nc(SCC(=O)c3cccc([N+](=O)[O-])c3)n2)cc1	0	0	21µM	0	0	?
SMILES	SW480 rerep	p53 reactivator	ELG1 DNA repair	A-T KAP1 phos	ELG1 genotox	MCF10A rereplic
O=C(CSc1nnc(C2CC2)n1C1CC1)Nc1cccc(Br)c1	0	0	0	0	0	0
Cc1ccc(C(C)C)c(OCC(=O)Nc2cccc(S(=O)(=O)NC3=NCCCCC3)c2)c1	0	0	23.1µM	?	0	?
COc1cccc(NC(=O)C(=O)NCCCN2CCCC2=O)c1	0	0	?	?	?	0
COc1ccc(/C=N/Nc2nc(Nc3ccccc3)nc(N3CCCCC3)n2)c(OC)c1	0	0	21µM	0	0	0
COc1cc(NC(=O)C2=C(N3CCOCC3)/C(=C\c3ccc(Cl)cc3Cl)CC2)cc(OC)c1OC	0	0	21µM	0	0	?
COc1ccc2c(-c3ccccc3)cc3nnnn3c2c1	0	0	0	0	0	2.6µM
Cc1cccc(N2CCN(C(=O)COc3ccc4c(C)cc(=O)oc4c3C)CC2)c1C	0	0	25.9µM	0	0	?
O=C(c1ccccc1)c1ccc(N2CCOCC2)cc1	0	-	-	-	-	0
CCOc1ccc2c(c1)C(C)=CC(C)(C)N2C(=O)Nc1ccccc1F	0	0	?	0	0	?
COc1cc(C(=O)N2CCc3ccccc32)cc(OC)c1OC	0	0	0	0	0	0
CCOC(=O)c1sc(-c2ccc(C(F)(F)F)cc2)nc1O	16µM	0	0	0	0	16µM
CCN(CC)S(=O)(=O)c1ccc(C(=O)NC(=S)N(CCC#N)Cc2cccnc2)cc1	0	0	0	0	0	0
Cc1noc(C)c1COc1cccc(C(=O)OCC(=O)N2CC(=O)Nc3ccccc32)c1	9.2µM	0	0	0	0	1.84µM
Cc1cccc(CN2CCCC(C(=O)Nc3ccc(-c4cscn4)cc3)C2)c1 (stereo not given)	?	0	0	0	0	0
CCN1CCCC1CN(Cc1cc2ccc(C)cc2[nH]c1=O)C(=S)Nc1ccc(F)cc1 (stereo not given)	0	0	0	0	0	6.5µM
CCC(C)c1ccc(NC(=O)C2=CC=CN3CCS(=O)(=O)N=C23)cc1 (stereo not given)	0	0	?	0	?	0
CC(C)CN(C#N)c1nc(N2CCOCC2)nc(N2CCOCC2)n1	0	0	0	0	0	0
Cc1nc(N2CCN(c3ccccc3O)CC2)c2c(-c3ccccc3)csc2n1	?	0	18µM	0	0	13µM
COc1cccc(C(C(=O)NCC2CCCO2)N(C(=O)Cn2nnc3ccccc32)c2ccc(NC(C)=O)cc2)c1OC (stereo not given)	0	0	0	0	0	0
Cc1ccc(/C=C/C(=O)c2ccccc(=O)c2O)cc1C	?	0	20.6µM	0	?	20.6µM
COCCN1C(=O)N(c2ccc(OC)cc2)C(=O)C1CC(=O)Nc1cccc(F)c1 (stereo not given)	0	0	0	0	0	0.92µM
CCCNC(=S)NC1CC2CCCC(C1)N2Cc1ccc(F)cc1 (stereo not given)	0	-	0	0	0	0
Cc1cccnc1Nc1nc(-c2ccc(F)cc2)cs1	0	-	?	0	13µM	0
CC(C)(C)n1[nH]c2c3c(ccc2c1=O)C(=O)c1ccccc1C3=O	12µM	?	0	0	0	0

Source: PubChem (National Center for Advancing Translational Sciences (NCATS))
